The results in this text go back to PubChem BioAssay AID504692 (The Scripps Research Institute Molecular Screening Center, 2011).

Out of some 340,000 compounds screened, about 2,000 (0.59%) were called active. The sample holds actives, similar compounds and a random draw of the others, so the mix is not that of the screen. A number with no mark means an inactive call. Rule as the data show it: active = activation mostly above about 9.5% (no sharp cut-off); inactive = mostly below about 7.6%.

For this experiment, the target named is 5-hydroxytryptamine receptor 5A (Homo sapiens) (UniProt P47898). The experiment is described as follows: HTR5A agonists in luminescence cell assay, primary screen, counter-screen for OPRM1-OPRD1 heterodimer agonist project, full-deck HTS (AID 504692).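 Also: 0% = cells with vehicle only and 100% = reference agonist.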 As to conditions: cell-based, at 9.3 µM, hits give high values. (In general: The purpose of a counterscreen is to sort out artefacts and off-target activity.)
Chain of 5-hydroxytryptamine receptor 5A (Homo sapiens) (P47898 whole entry, looked up): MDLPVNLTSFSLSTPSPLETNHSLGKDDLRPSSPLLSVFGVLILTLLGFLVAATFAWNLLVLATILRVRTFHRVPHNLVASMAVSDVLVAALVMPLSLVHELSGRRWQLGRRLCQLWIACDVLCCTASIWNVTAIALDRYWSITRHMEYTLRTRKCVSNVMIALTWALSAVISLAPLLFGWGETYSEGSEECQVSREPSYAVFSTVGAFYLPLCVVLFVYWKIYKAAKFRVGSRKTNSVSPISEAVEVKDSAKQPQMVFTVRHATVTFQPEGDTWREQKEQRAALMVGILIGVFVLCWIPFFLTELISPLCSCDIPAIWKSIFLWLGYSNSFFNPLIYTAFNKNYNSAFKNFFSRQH
On to `CC1CCCCN1CCCNc1ccc(C(CC(N)=O)NC(=O)c2ccccc2)cc1[N+](=O)[O-]` (stereo not drawn), for which the activation was -1.92%.
For `CN(Cc1cccnc1)C(=O)c1cc(COc2ccc3ncccc3c2)on1`, the activation was 11.7% (active).
Regarding `CCCOc1ccc(C(=O)C(CCC(CNCC)C(=O)c2ccc(OCCC)cc2)CNCC)cc1` (stereo not drawn), the activation was 19.9% (active).
The result for `O=C(COc1ccc(S(=O)(=O)Nc2cccc(C(F)(F)F)c2)cc1)N1CCOCC1` reads 1.4%; that for `CCNS(=O)(=O)c1ccc(NC(=O)Nc2cccc(C(F)(F)F)c2)cc1`, 12.8% (active).
Consider `CCOC(=O)[C@H]1CCC[C@@H](NS(=O)(=O)c2ccc(NC(C)=O)cc2)C1`, for which the activation was 12.5% (active).
Turning to `O=S(=O)(Nc1ccccc1Br)c1cccs1`, the activation is 8.11%.
The figure for `CC[C@]12c3[nH]c4cc(CCC(=O)N(C)C)ccc4c3CCN1C(=O)[C@@H](CC(=O)NCCCn1ccnc1)C[C@@H]2C(=O)N1CCN(C(=O)C2CC2)CC1` is 2.93%.
In the case of `COc1c(N2CCN(C(=S)Nc3ccccc3F)C(C)C2)c(F)cc2c(=O)c(C(=O)O)cn(C3CC3)c12` (stereo not drawn), the activation is -0.11%.
Regarding `CC(=O)COc1ccc2c(-c3ccccc3)cc(=O)oc2c1`, the activation is 15.1% (active).
The figure for `COc1ccc(N2CCN(C(=O)Cn3cnc4sc(C)c(S(=O)(=O)N5CCOCC5)c4c3=O)CC2)cc1` is -1.42%.
The result for `Cc1ccn2c(c1)nc(=O)c1cc(S(=O)(=O)N3CCC(C)CC3)ccc12` reads 0.6%; that for `COc1ccc(C(=O)NC(=S)Nc2ccc(Cl)cn2)cc1OC`, 0.47%.
With `O=C(C1CCC(=O)N(C2CC2)C1)N1CCN(c2ccc(Cl)cc2)CC1` (stereo not drawn), the activation was 0.66%.
For `Cc1c(C(=O)OCC(=O)N2CCCC2=O)oc2ccccc12`, the activation is 17.4% (active).
On to `O=C(CCl)N(Cc1cccc([N+](=O)[O-])c1)c1cccc(Cl)c1`, for which the activation was 40.9% (active).
On to `COc1ccc(Cl)cc1NC(=O)C(C)N1CCc2ccccc21` (stereo not drawn), for which the activation was 1.38%.
The figure for `Cc1ccc(C2=N/C(=C\c3ccc(OS(=O)(=O)c4ccc(C)cc4)cc3)C(=O)O2)cc1` is 0.86%; for `CCCCCCCCCCOC(=O)Cn1c(COc2cccc(OC)c2)[n+](C)c2ccccc21` it is 13.7% (active); for `O=C(c1cccnc1)N(Cc1ccccc1)C(=O)c1cccnc1` it is 5.83%.
The result for `CCOc1cc(N2CCOCC2)c(OCC)cc1NC(=O)C1=NN(c2cccc(C)c2)C(=O)CC1` reads 11.3%.
With `Cc1ccc(C)c(Cn2nnc3c(=O)[nH]c(C(=O)Nc4ccc(F)cc4)nc32)c1`, the activation was -2.89%.
The result for `COc1ccc(S(=O)(=O)Nc2cccnc2)c(Cl)c1Cl` reads -1.41%; that for `COc1ccccc1CNS(=O)(=O)CC12CCC(CC1=O)C2(C)C` (stereo not drawn), -5.29%.
With `O=C(CSc1nnc(-c2ccc([N+](=O)[O-])cc2)o1)Nc1ccccn1`, the activation was 0.96%.
The figure for `COc1cccc2sc(N(CCCN(C)C)C(=O)CCS(=O)(=O)c3ccccc3)nc12` is 8.64%.
On to `O=C(NNS(=O)(=O)c1ccc([N+](=O)[O-])cc1)C1CCCCC1`, for which the activation is -4.2%.
On to `COC(=O)COc1ccc2c(c1C)O/C(=C\c1ccco1)C2=O`, for which the activation is -6.31%.
The figure for `CCCN1C(=O)C(NS(=O)(=O)c2ccc(N)cc2)(C(F)(F)F)C(C(=O)OC)=C1C` (stereo not drawn) is -4.18%; for `CC(=O)c1cccc(OCc2cc(C(=O)NC(C)Cc3cccnc3)no2)c1` (stereo not drawn) it is 2.99%.
The result for `CN(Cc1ccccc1F)C(=O)C(Cc1ccccc1)NC(=O)c1ccccc1` (stereo not drawn) reads -1.74%; that for `CC[C@]12c3[nH]c4ccc(Cl)cc4c3CCN1C(=O)[C@@H](CC(=O)NCCCOC)C[C@@H]2C(=O)N1CCN(C(=O)c2ccco2)CC1`, -0.61%; that for `CCOC(=O)c1cnc2sccn2c1=O`, 21% (active).
The figure for `COc1ccc(N(C(=O)c2cccnc2)S(=O)(=O)c2ccc(OC)c(OC)c2)cc1` is 6.11%; for `Cc1nn(Cc2ccc(Cl)cc2)c(Cl)c1/C=N/NC(=O)c1cccnc1` it is 4.12%.
`CC(C)CNC(=O)c1cc(-c2ccc(Br)cc2)on1`: the activation is 5.27%.
The figure for `CCSc1nc(O)c(C(c2cccc(OC)c2)c2c(O)nc(SCC)[nH]c2=O)c(=O)[nH]1` is 6.11%; for `O=C(NCc1cc(F)cc(C(F)(F)F)c1)C1CCC(=O)N(C2CCCC2)C1` (stereo not drawn) it is 2.09%; for `Cc1ccc(NS(=O)(=O)c2cccs2)cc1S(=O)(=O)N1CCCCCC1` it is 0.15%.
The figure for `CCC(C)OC(=O)C(C)Oc1ccc(-c2ccccc2)cc1` (stereo not drawn) is 3.02%; for `CCCCCc1ccc(-c2ccc(C(=O)O)cc2)nc1` it is 4.14%.
For `CCOc1ccc(CN2CCN(Cc3ccc(C)o3)CC2CCO)cc1` (stereo not drawn), the activation was -1.69%.
For the compound `CCCCOC(=O)NCN1C(=O)C2C3C=CC(C3)C2C1=O` (stereo not drawn), the activation is 9.49% (active).
The figure for `COc1ccc(Cl)cc1NC(=O)CN(C)C(=O)c1cc(-c2cccs2)nn1-c1ccccc1` is -7.03%.
Consider `CCOC(=O)c1c(NC(=O)CSc2cn(CC)c3ccccc23)sc2c1CCC2`, for which the activation was -4.94%.
In the case of `Cc1ccc(S(=O)(=O)N(CC(=O)NCCSC2CCCCC2)c2ccccc2F)cc1`, the activation was 2.64%.
For `CC(C)(C)NS(=O)(=O)CC12CCC(CC1=O)C2(C)C` (stereo not drawn), the activation is 3.18%.
In the case of `COc1ccccc1CCNC(=O)c1cnccn1`, the activation is 2.02%.
For the compound `Fc1ccccc1-c1cc2cc3c(cc2cn1)OCO3`, the activation is 7.94%.
The result for `O=C(CN(c1ccccc1)S(=O)(=O)c1ccc(Cl)cc1)Nc1ccccc1C(=O)N1CCCC1` reads -0.02%; that for `O=C(CNCc1ccco1)Nc1cc(S(=O)(=O)N2CCOCC2)ccc1N1CCCC1`, 16.7% (active); that for `COCCCn1c(-c2cccs2)nc2nc3ccccc3nc21`, -0.51%.
The figure for `CC(C)(C)n1ncc2c(=O)n(Cc3ccc(Cl)cc3)cnc21` is 3.5%; for `CCn1c(SCC(=O)N/N=C/c2ccncc2)nc2ccccc21` it is 0.02%; for `CCc1c(C)c2c(C)[nH]nc2oc1=O` it is 2.29%.
The result for `COc1cc2c(-c3ccc4c(c3)OCO4)c(-c3ccsc3)oc(=O)c2cc1OC` reads 15.3% (active).
Regarding `CCCn1c(SCC(=O)Nc2c(C)cccc2C)nnc1C(C)C`, the activation is -3.62%.
For `O=C(c1noc2c1CCCC2)N1CCc2ccccc2C1`, the activation was 5.42%.
